# Rows were chosen to be rich in hits. Some 3% of all compounds tested hit in one or more screens of this group.
# LDHA inh: inhibitors of human lactate dehydrogenase A | purified LDHA, NADH/diaphorase-resazurin fluorescence; active compounds read low | activity change, % (values are at about 110 or 230 µM) | 0.15% of 480,000 active | AID 1347041; in the data active means activity change below about -30%; inconclusive means mostly about -25% to -30%;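 further: plate controls were DMSO wells for no effect and wells without enzyme for full effect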
#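 Resorufin fluorescence (ex540/em590), read at 0 and 20 min after diaphorase/resazurin addition, reports the NADH left after a 5 min room-temperature reaction of 2 nM human LDH5 with 0.06 mM NADH and 0.2 mM pyruvate.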
# BCR signal inh: blocks chronic active B-cell receptor signaling; 0.05% of 340,000 active; AID 493014; Potency, µM (highest dose often 46.1 µM), for the others: at the top dose activity change, negative = inhibition, actives largely listed as inhibitors; ABC-DLBCL IkBa-CBG/CBR reporter, luminescence ratio, 4 h; active means well fitted inhibition curve with a large enough effect in the signal ratio, with a control signal flat, not every such curve was filed as active; inconclusive means small, poorly fitted or top-dose-only effect, or effect the other way, or a change in a side signal; the % refers to the signal ratio;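 further: potency means the concentration at half of the fitted maximal effect; plate controls were basal doxycycline-induced cells for no effect and cells given 10 µM MG132 for full effect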
#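 TMD8 human ABC-DLBCL cells with doxycycline-inducible IκBα–green luciferase fusion and unfused red luciferase, in 0.5% FBS medium; compounds up to 46 uM, 4 h at 37C. Green/red luminescence ratio, filter-overlap corrected, fitted to concentration-response curves.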
# KCNH2 WT inh: inhibitors of human wildtype KCNH2 potassium channel | Q12809 | U2OS, BacMam KCNH2, thallium flux FluxOr; active compounds read low | activity change, % at 1.84 µM | 0.37% of 340,000 active | AID 720551;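 active means maximum activity change below -70%; inconclusive means maximum activity change between -70% and -50%; inactive means maximum activity change above -50%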; further: on the % scale 0 is the no-effect control and ±100 the full control effect
#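 U2OS cells were transduced with wild-type KCNH2 virus (2.03 x 10^8 / mL) for 4 h at room temperature, then cultured overnight at 37 C. Thallium flux was read with FluxOr dye. Rate constants were normalized to DMSO controls.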
# ClpP mod: qHTS Assay for Activators of ClpP. purified B. subtilis ClpP, FRET peptide cleavage, 20 min. Potency, µM (highest dose often 57.5 µM), for the others: at the highest dose activity change, negative = active. 1.9% of 340,000 active; active means well fitted falling curve with a large enough effect; inconclusive means small, poorly fitted or top-dose-only effect; inactive means no such curve, though single readings can be large or run the other way; further: potency means the concentration at half of the fitted maximal effect; the source files actives as falling curves though it sought activators and does not explain the sign; nearly all actives have a fitted effect of over 65% in size
#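 FRET quenching reversal measured ClpP activation: 10 microg/mL B. subtilis ClpP at pH 8 with the FRET-FV decapeptide, read at 430 nm after 320 nm excitation. The 20-min minus 0-min signal was scaled between DMSO/no-enzyme wells and ADEP (5.8 microM final).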
# KCNH2 3.1 block: KCNH2 3.1 (human) potassium channel inhibition | 0.95% of 340,000 active | activity change, % (tested at about 1.8 µM) | U2OS KCNH2 3.1, thallium flux FluxOr; active compounds read low | AID 720553;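 active means maximum activity change below -70%; inconclusive means maximum activity change from -70% to -50%; inactive means maximum activity change above -50%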;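 further: thallium influx rate constant from kinetic fluorescence after stimulation buffer; on the % scale 0 is the no-effect control and ±100 the full control effect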
#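 Normalized rate constant (relative to positive and negative DMSO controls) derived from a 2 min kinetic fluorescence read after stimulation; U2OS cells expressing the 3.1 isoform via virus at 1.77 x 10^8 /mL.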
# ALOX12 inh: ALOX12 (human) lipoxygenase inhibition; P18054; purified 12hLO, xylenol orange hydroperoxide absorbance; Potency, µM (top dose mostly 108 µM), inactives show at the top dose activity change, negative = inhibition, hits mostly inhibitors; 1.1% of 580,000 active; AID 1671190; active means well fitted inhibition curve with a large enough effect; inconclusive means small, poorly fitted or top-dose-only effect, or another doubt; inactive means no such curve, though single readings can be large or run the other way; further: potency means the concentration at half of the fitted maximal effect; on the % scale 0 is the no-effect control and ±100 the full control effect
#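 Purified human 12hLO at 150 nM in 25 mM Hepes, 0.01% Triton X-100, pH 7.0, preincubated 15 min at room temperature with compound. Reaction started with 40 uM arachidonic acid, 30 min at room temperature. Hydroperoxide measured by Fe-xylenol orange, 573/405 nm absorbance ratio.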
# Starred values were filed as active, the others as inactive; ? = inconclusive; . = not tested or not shown; ! = not confirmed by another sample; [ ] = dose if it differs, or a comment.
SMILES,LDHA inh,BCR signal inh,KCNH2 WT inh,ClpP mod,KCNH2 3.1 block,ALOX12 inh
CCOC(=O)C1CCCCN1Cc1cccc(Oc2ccccc2)c1 (stereo not given),0,1%,11,.,16,14µM*
COc1cccc(NC(=O)CNCc2ccccc2)c1,-2,0%,0,-1%,8,1%
COCc1ccc(C(=O)Nc2cccc(C(=O)Nc3cccc(C(F)(F)F)c3)c2)cc1,-10,.,.,.,.,?
N[C@@H](Cc1cc(I)c(O)c(I)c1)C(=O)O,1,4%,-13,0%,-6,0.51µM*!
CCOc1cccc(CN2CCCC(N3CCN(c4cccc(Cl)c4)CC3)C2)c1O (stereo not given),-1,0%,-36,.,-82*,5%
O=C(CSc1c2c(nc3cc(Cl)ccc13)CCCC2)Nc1nc2ccccc2s1,2,.,.,.,.,-4%
O=C(Nc1ccc(-c2nc3c(ccc4ccccc43)o2)cc1)c1ccco1,-1,1%,7,13µM*,-1,-16%
COc1ccc(CNc2ncnc3c2CN(c2ccc(Cl)cc2)C(=O)N(C)C3)cc1,.,.,.,.,.,-12%
c1ccc(N2CCN(c3nc(N4CCCC4)nc4nccnc34)CC2)cc1,1,.,.,.,.,15%
COc1cccc(/C=N/n2nnnc2N)c1OCc1ccccc1Cl,2,15%,-9,?,14,0%
O=S(=O)(c1cc(Cl)cc(Cl)c1)N1CCN(c2nc(-c3cccs3)nc3ccccc23)CC1,-2,.,.,4%,.,.
COC(=O)Cn1c(Br)nc2c1c(=O)n(C)c(=O)n2C,-35*,.,.,.,.,35%
Cc1c(O)ccc2c(CN(C)CCOc3ccccc3F)cc(=O)oc12,4,.,.,.,.,-27%
CCOc1ccc(N=C2NC(=O)S/C2=C\c2ccc(N(C)C)cc2)cc1,-1,?,-5,-1%,-7,0%
CC(C)C(=O)Nc1cccc(NC(=S)NC(=O)c2ccc3c(c2)OCO3)c1,-3,7%,-5,5%,.,3.5µM*
O=C(CSc1nc2[nH]ncc2c(=O)[nH]1)Nc1cccc(Cl)c1,-9,?,-1,.,-13,-11%
Cc1oc(-c2ccc(F)cc2)cc1-c1nn2c(-c3ccco3)nnc2s1,.,.,.,.,.,11µM*
CC(=O)N1CCN(c2nc(-c3c(C)noc3C)cc3cc(CN(C)C)oc23)CC1,.,.,.,.,.,4%[176 µM]
Cn1c(SCCSc2nnc(-c3ccccc3)n2C)nnc1-c1ccccc1,.,-1%,.,.,.,.
Fc1ccccc1-c1nc(NCCCN2CCOCC2)c2ccccc2n1,-4,3%,-5,-5%,-23,-13%
O=C(Nc1ccc(CN2CCOCC2)cc1)c1ccc(-c2cccc(Cl)c2)o1,1,?,-1,0%,-49,-19%
CC(=O)Nc1ccc(N2CCCC2)cc1,14,8%,-2,-4%,2,-12%
Cc1ccc(-n2nc3ccc(NC(=O)/C=C/c4ccco4)cc3n2)cc1,-1,?,-18,28µM*,7,?
O=C(NCCN1CCCCC1)C1(CCO)CCN(Cc2ccccc2)C1 (stereo not given),.,.,.,.,.,30%
CCC(CC)c1nnc(NC(=O)c2nc3nc(C)cc(C)n3n2)s1,0,-5%,4,-4%,-110*,?
SMILES,LDHA inh,BCR signal inh,KCNH2 WT inh,ClpP mod,KCNH2 3.1 block,ALOX12 inh
CCCCCCn1nc(C(=O)OCC(=O)NCc2ccccc2F)c2ccccc2c1=O,0,.,.,.,.,?
CC(NC(=O)c1nccnc1N)c1cccs1 (stereo not given),-5,.,.,.,.,?
C[S+](=O)([O-])N1CC2(Cc3ccccc31)CN(C(=O)c1ccccc1Cl)C2,.,.,.,.,.,-6%
Cc1cc(C)c2oc(-c3ccc(NC(=O)c4cc(Br)ccc4Cl)cc3)nc2c1,-5,.,.,20µM*,.,-18%
CCC1(C)NC(=O)N(NC(=O)CCc2c[nH]c3ccccc23)C1=O (stereo not given),-8,.,.,.,.,22%
COc1ccc(-c2nnc(SCC(=O)Nc3ccc(F)cc3)s2)cc1,-4,.,.,14µM*,.,-19%
C[C@@H](NC(=O)c1cccnc1)c1onc(-c2ccc(F)cc2)c1C(=O)O,.,.,.,.,.,18µM*

# Source: PubChem
